26 compounds from PubChem BioAssay can be followed below.

For this test, the system named is Sonic hedgehog protein (Shh). As to the kind of experiment: small-molecule binders of Shh protein, primary screen, biochemical, small-molecule microarray, 635/667 nm fluorescence (AID 1151).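 Further: Shh protein binding to compounds spotted on small-molecule microarray slides; score combines spot fluorescence intensity with signal-to-noise across triplicate slides.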 The conditions noted are these: small-molecule microarray binding, 635 nm fluorescence; higher = more signal.
Compound `C=CCC(OC(C)=O)[C@@H]1[C@@H](N(Cc2cc3ccccc3o2)C(=O)c2ccc(C)cc2)c2cc(OCCCO)ccc2N1C(=O)c1ccc2ccccc2c1` (stereo partly specified) came in with a composite z-score of 0.218.
In the case of `COc1c(C)cc(-c2cc3c(c(-c4ccc(Oc5ccccc5)cc4)n2)[Si](C(C)C)(C(C)C)OC3)cc1C` it was 0.205; in that of `COc1ccc([Si](C)(C)[C@@H]2[C@@H](CC(=O)N3CCC[C@H]3CO)O[C@]3(C(=O)N(C)c4c(Br)cc(C)cc43)[C@H]2C)cc1`, 1.43.
Take `CCC(CC)C(O)C1C=CC2C(=O)N(c3ccccc3)C(=O)C2N1Nc1ccc(C#N)cc1` (stereo unspecified): the composite z-score was -0.41.
In the case of `C=CCC(OC(C)=O)[C@@H]1[C@@H](N(Cc2ccc(-c3ccccc3)cc2)C(=O)Cc2ccc(F)cc2)c2cc(OCCCO)ccc2N1C(=O)c1ccc2ccccc2n1` (stereo partly specified) it was 0.321.
`C=C[C@@H](COC(C)=O)N(Cc1ccccc1[N+](=O)[O-])S(=O)(=O)c1ccc(Br)cc1` yielded a composite z-score of 1.97.
Regarding `COCCOC(=O)N1C(=O)[C@@]2(c3cc(C#CC4=CCCCC4)ccc31)[C@H](C(=O)NC[C@H](O)c1ccccc1)[C@H]1C(=O)O[C@H](c3ccccc3)[C@H](c3ccccc3)N1[C@@H]2c1ccc(O)cc1`, the composite z-score was found to be 1.34.
Take `[N-]=[N+]=Nc1ccccc1[C@@H]1OC(c2ccc(OCCCO)cc2)=N[C@]1(CCS(=O)(=O)c1ccccc1)C(=O)N1CCOCC1`: the composite z-score was -0.29.
As for `Cc1ccc(S[C@]2(C(=O)NCC(C)C)CC(=O)N(Cc3ccccc3Cl)[C@@H]2c2ccc(CO)cc2)cc1`, the composite z-score was -1.18.
The compound `CC(C)C(=C=CC[C@@H](O)c1ccccc1OCCO)C[C@@H](O)c1ccccn1` registered a composite z-score of 1.14.
In the case of `O=C1O[C@H](c2ccccc2)[C@H](c2ccccc2)N2[C@H]1[C@@H](C(=O)NC[C@H](O)c1ccccc1)[C@]1(C(=O)Nc3ccc(C#CCCO)cc31)[C@H]2c1ccc(O)cc1` it was -0.606; in that of `COCCOC(=O)N1C(=O)[C@@]2(c3cc(C#CCNC(N)=O)ccc31)[C@H](c1ccccc1OCCO)N1[C@H](c3ccccc3)[C@H](c3ccccc3)OC(=O)[C@H]1[C@@H]2C(N)=O`, 1.8; in that of `O=C1C2C=CC(C(O)c3cccs3)N(Nc3ccccc3F)C2C(=O)N1c1ccccc1` (stereo unspecified), -0.573.
Compound `COCCOC(=O)N1C(=O)[C@@]2(c3cc(C#Cc4ccc(OC)cc4)ccc31)[C@H](C(=O)N1CCN(c3ncccn3)CC1)[C@H]1C(=O)O[C@H](c3ccccc3)[C@H](c3ccccc3)N1[C@@H]2c1ccc(O)cc1` showed a composite z-score of 0.736.
In the case of `COC(=O)c1ccc(C23CC2(C(NP(=O)(c2ccccc2)c2ccccc2)c2ccccc2)C3)cc1` (stereo unspecified), the composite z-score was -0.803.
As for `CS(=O)(=O)CCOC(=O)C1=CC(CCCO)=CC(c2cccs2)N(Cc2cc3c(cc2Br)OCO3)C=C1C(=O)OCCS(C)(=O)=O` (stereo unspecified), the composite z-score came out at 0.759.
For the compound `CC(C)c1ccc(NN2C(C(O)c3ccc(N(C)C)cc3)C=CC3C(=O)N(c4ccccc4)C(=O)C32)cc1` (stereo unspecified), the composite z-score is -0.0206.
In the case of `COCCOC(=O)N1C(=O)[C@@]2(c3cc(C#CCC(C(=O)OC)C(=O)OC)ccc31)[C@H](c1ccc(O)cc1)N1[C@H](c3ccccc3)[C@H](c3ccccc3)OC(=O)[C@H]1[C@@H]2C(N)=O` it was 0.922; in that of `COc1ccc([Si](C)(C)[C@@H]2[C@@H](CCn3cc([C@H](O)c4ccccc4)nn3)O[C@]3(C(=O)N(Cc4ccc(N5C(=O)c6cccc7cccc5c67)cc4)c4ccccc43)[C@H]2C)cc1`, -0.0774.
On to `CCOC(=O)C1=CC[C@@H](c2ccccc2)N(S(=O)(=O)c2ccc(C)cc2)[C@H]1C(=O)OCC`, for which the composite z-score is -0.189.
The compound `CCCCCN1CC=CC23O[C@@H]4/C=C\CCCOC(=O)C4[C@H]2C(=O)N(CCCCCCO)[C@@H]3C1=O` (stereo partly specified) returned a composite z-score of 0.124.
Take `COCCOC(=O)N1C(=O)[C@@]2(c3ccccc31)[C@H](C(=O)NC[C@H](O)c1ccccc1)[C@H]1C(=O)O[C@H](c3ccccc3)[C@H](c3ccccc3)N1[C@@H]2c1ccc(OCCO)cc1`: the composite z-score was found to be 2.29.
In the case of `CC(=O)Nc1cc(Br)ccc1C(=O)O` it was -0.402; in that of `CN(C)C(=O)[C@@]1(CCC(=O)OC(C)(C)C)N=C(c2ccc(OCCCO)cc2)O[C@H]1c1ccccc1`, -0.467.
`C=CCOC(=O)[C@@H]1[C@H]2C(=O)O[C@H](c3ccccc3)[C@H](c3ccccc3)N2[C@H](c2ccc(OCCOC(=O)[C@@H]3C[C@@H]4C(=O)N[C@@H](Cc5ccccc5)C(=O)N4[C@@H]3c3cccc(OCCO)c3)cc2)[C@@]12C(=O)Nc1ccc(I)cc12` yielded a composite z-score of 2.16.
`COc1cc2c(cc1O)C(C)N(Cc1cccc(OC(F)(F)F)c1)CC2` (stereo unspecified) showed a composite z-score of 0.204.
